Laboratory results taken from PubChem BioAssay (NCATS).
Results filed as inconclusive are left out. Calls of active or inactive are those of the source. Calls come from the whole dose curve; as a rule, active = well fitted curve in the direction sought with a large enough effect; inconclusive = small, poorly fitted or top-dose-only effect, or another doubt; inactive = no such curve, though single readings can be large; an effect the other way counts as inactive or inconclusive.

What was measured:
[1] = BET inhibitor-based combinations targeting novel dependencies in MECOM-rearranged (r) AML: SET-2 cell line (AID 2202231); details: SET-2 AML cells viability, CellTiter-Glo luminescence, 48 h; viability: stronger effect = lower value, concentration not given here; note: nearly all actives have a fitted effect of over 35% in size;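 for viability: plate controls were DMSO treated cells for no effect and wells without cells for full effect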
Outline: (§1)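 Readout: CellTiter-Glo luminescence. Exposure: 48 h, 11 concentrations, 500 cells/well. Metric: AUC and within-line Z-AUC after DMSO/empty-well normalization.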

[2] = BET inhibitor-based combinations targeting novel dependencies in MECOM-rearranged (r) AML: OCI-AML3 cell line (AID 2202232); details: Potency: OCI-AML3 viability; note: nearly all actives have a fitted effect of over 35% in size
Outline: as §1

[3] = BET inhibitor-based combinations targeting novel dependencies in MECOM-rearranged (r) AML: MV-4-11 cell line (AID 2202233); note: nearly all actives have a fitted effect of over 45% in size
Outline: (§2)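 Seeding density was 500 cells/well, and drug exposure lasted 48 hr under standard culture conditions. Read-out used CellTiter-Glo reagent with a 15 min room-temperature incubation before luminescence measurement; AUC and Z-AUC summarize the normalized responses.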

[4] = BET inhibitor-based combinations targeting novel dependencies in MECOM-rearranged (r) AML: HNT-34 cell line (AID 2202234); note: nearly all actives have a fitted effect of over 35% in size
Outline: as §2

[5] = BET inhibitor-based combinations targeting novel dependencies in MECOM-rearranged (r) AML: AML-191 cell line (AID 2202236; note: nearly all actives have a fitted effect of over 35% in size)
Outline: as §1

[6] = BET inhibitor-based combinations targeting novel dependencies in MECOM-rearranged (r) AML: AML-194 cell line (AID 2202237; note: nearly all actives have a fitted effect of over 40% in size)
Outline: as §1

[7] = BET inhibitor-based combinations targeting novel dependencies in MECOM-rearranged (r) AML: UCSD-AML1 cell line (AID 2202235); note: nearly all actives have a fitted effect of over 40% in size
Outline: as §2
Potency is the fitted concentration of half-maximal effect.

COc1nnc2ccc(N3CCC(c4ccc(OCCN5CCN(C)C(=O)[C@H]5C)cc4)CC3)nn12
active: Potency [1] 0.148 µM | Potency [2] 0.0417 µM | Potency [3] 0.059 µM | Potency [4] 0.105 µM | Potency [5] 0.0833 µM

Nc1cccc2c1CN([C@H]1CCC(=O)NC1=O)C2=O
active: Potency [4] 1.18 µM
inactive: viability [1] 111% | Potency [2] | Potency [3] | Potency [5] | Potency [6]

CC(C)C(=O)OCC(=O)[C@@]12O[C@H](C3CCCCC3)O[C@@H]1C[C@H]1[C@@H]3CCC4=CC(=O)C=C[C@]4(C)[C@H]3[C@@H](O)C[C@@]12C
active: Potency [2] 14.8 µM | Potency [3] 23.5 µM | Potency [4] 20.9 µM | Potency [6] 16.6 µM
inactive: viability [1] 102%

Cc1cc(-c2cnn3c(NCC4CC(C)(O)C4)cc(Oc4cccnc4)nc23)ccc1C(=O)NC1CC1 (stereo not drawn)
active: Potency [1] 1.18 µM | Potency [2] 0.263 µM | Potency [3] 0.332 µM | Potency [4] 0.934 µM | Potency [6] 1.05 µM

N#C/C(=C1/Nc2ccccc2S1)c1ccnc(OCc2ccc(CN3CCOCC3)cc2)n1
active: Potency [1] 20.9 µM | Potency [2] 14.8 µM | Potency [3] 16.6 µM | Potency [4] 16.6 µM | Potency [6] 20.9 µM

C=CC(=O)N1CC[C@@H](Oc2nc(Nc3ccc(N4CCC(N5CCN(C)CC5)CC4)cc3)c(C(N)=O)nc2CC)C1
active: Potency [1] 10.2 µM | Potency [2] 4.56 µM | Potency [3] 0.102 µM | Potency [4] 7.23 µM | Potency [5] 4.07 µM | Potency [6] 6.45 µM

CS(=O)(=O)Nc1cc2occ(NC=O)c(=O)c2cc1Oc1ccccc1
inactive: viability [1] 101% | Potency [2] | Potency [3] | Potency [4] | Potency [5] | Potency [6]

C[C@]12CCC3[C@@H](CC[C@H]4NC(=O)C=C[C@]34C)[C@@H]1CC[C@@H]2C(=O)Nc1cc(C(F)(F)F)ccc1C(F)(F)F (stereo partly drawn)
inactive: viability [1] 118% | Potency [2] | Potency [3] | Potency [4] | Potency [5] | Potency [6]

Cc1nnn(C)c1-c1cnc2c3ccc(C(C)(C)O)cc3n([C@H](c3ccccc3)C3CCOCC3)c2c1
active: Potency [1] 0.0148 µM | Potency [2] 0.0059 µM | Potency [3] 0.0042 µM | Potency [4] 0.0295 µM | Potency [5] 0.0263 µM | Potency [6] 0.0661 µM

COCCOC(=O)N1CCN(S(=O)(=O)c2cc(F)c(Oc3ccc(Cl)cc3)c(F)c2)C(C(=O)NO)C1 (stereo not drawn)
active: Potency [1] 10.5 µM | Potency [2] 14.8 µM | Potency [3] 16.6 µM | Potency [4] 5.9 µM | Potency [5] 8.33 µM | Potency [6] 8.33 µM

O=C(O)c1cccnc1
inactive: viability [1] 118% | Potency [2] | Potency [3] | Potency [4] | Potency [5] | Potency [6]

Nc1ccn([C@@H]2O[C@H](CO)[C@@H](O)[C@H]2O)c(=O)n1
inactive: viability [1] 117% | Potency [2] | Potency [7] | Potency [5] | Potency [6]
active: Potency [3] 16.6 µM

CCCCCCCCCCCC(CC1OC(=O)C1CCCCCC)OC(=O)C(CC(C)C)NC=O (stereo not drawn)
inactive: viability [1] 98.6% | Potency [2] | Potency [7] | Potency [5] | Potency [6]
active: Potency [3] 0.742 µM

N[C@@H]1CN(c2c(F)cc3c(=O)c(C(=O)O)cn([C@@H]4C[C@@H]4F)c3c2Cl)CC12CC2
inactive: viability [1] 105% | Potency [2] | Potency [3] | Potency [7] | Potency [5]

Cc1ccc(F)c(NC(=O)Nc2ccc(-c3cccc4[nH]nc(N)c34)cc2)c1
active: Potency [1] 14.8 µM | Potency [2] 18.6 µM | Potency [3] 0.0074 µM | Potency [7] 16.6 µM | Potency [5] 16.6 µM | Potency [6] 16.6 µM

Nc1nc(F)nc2c1ncn2[C@@H]1O[C@H](COP(=O)(O)O)[C@@H](O)[C@@H]1O
active: Potency [1] 3.72 µM | Potency [2] 20.9 µM | Potency [3] 11.8 µM | Potency [7] 1.18 µM | Potency [5] 3.32 µM | Potency [6] 4.17 µM

COc1ccc(C(=O)N2CCN(c3ccc4c(c3)CCC(=O)N4)CC2)cc1OC
inactive: viability [1] 105% | Potency [2] | Potency [3] | Potency [7] | Potency [5]

CN(C)Cc1ccc(S(=O)(=O)n2ccc(/C=C/C(=O)NO)c2)cc1
active: Potency [1] 3.72 µM | Potency [2] 5.25 µM | Potency [3] 2.35 µM | Potency [7] 4.68 µM | Potency [5] 4.17 µM | Potency [6] 5.9 µM

NC[C@H]1O[C@H](O[C@H]2[C@H](O)[C@@H](O[C@H]3O[C@H](CO)[C@@H](O)[C@H](N)[C@H]3O)[C@H](N)C[C@@H]2N)[C@H](N)C[C@@H]1O
inactive: viability [1] 115% | Potency [2] | Potency [3] | Potency [7] | Potency [5]

COc1cc(F)ccc1-c1ncnc(Nc2cccc(CS(C)(=N)=O)c2)n1 (stereo not drawn)
active: Potency [1] 1.32 µM | Potency [2] 0.934 µM | Potency [3] 0.742 µM | Potency [7] 0.833 µM | Potency [5] 0.662 µM | Potency [6] 0.934 µM

CC(C)NC(=O)C1CCC(n2c(NC(=O)c3ccc(F)cc3)nc3ccc(CN4CCC(C(C)(C)O)CC4)cc32)CC1 (stereo not drawn)
inactive: viability [1] 121% | Potency [7]
active: Potency [2] 3.62 µM | Potency [3] 1.82 µM

CC1(C)OCCn2c1nc1c(N3CCOCC3)nc(-c3cnc(N)nc3)nc12
active: Potency [1] 1.86 µM | Potency [2] 0.934 µM | Potency [3] 0.934 µM | Potency [7] 0.468 µM

COc1ccc(S(=O)(=O)N(C(C)=O)c2ccccc2/C=C/c2cc[n+]([O-])cc2)cc1
active: Potency [1] 2.63 µM | Potency [2] 1.18 µM | Potency [3] 1.18 µM | Potency [7] 1.32 µM | Potency [5] 1.18 µM | Potency [6] 0.833 µM

CC(C)(NS(=O)(=O)c1ccc2c(Cl)cnc(N=C(N)N)c2c1)C(=O)O
inactive: viability [1] 117% | Potency [2] | Potency [3] | Potency [7] | Potency [5] | Potency [6]

N#Cc1ccc(C(c2ccc(C#N)cc2)n2cncn2)cc1
inactive: viability [1] 96.2% | Potency [2] | Potency [3] | Potency [7] | Potency [5] | Potency [6]

CC(C)n1c(=O)cc(N[C@@H](C)c2ccccc2)[nH]c1=O
inactive: viability [1] 110% | Potency [2] | Potency [7] | Potency [5]
active: Potency [3] 14.8 µM

CC(C)(C)OC(=O)Nc1ccc(-c2cc(C(=O)NCCCCCCC(=O)NO)no2)cc1
active: Potency [1] 2.95 µM | Potency [2] 2.63 µM | Potency [3] 1.66 µM | Potency [7] 3.72 µM | Potency [5] 2.63 µM

NC1CCCN(c2c(/C=C3\SC(=O)NC3=O)cccc2-c2ccccc2)C1 (stereo not drawn)
active: Potency [1] 5.9 µM | Potency [2] 0.235 µM | Potency [3] 1.18 µM | Potency [7] 0.59 µM | Potency [5] 18.6 µM

C/C(=N\NC(=S)N1CCC1)c1ccccn1
active: Potency [1] 0.059 µM | Potency [2] 0.0372 µM | Potency [3] 0.0372 µM | Potency [7] 0.0417 µM | Potency [5] 0.0372 µM | Potency [6] 0.0417 µM

CC(C)(C)c1[nH]cnc1/C=c1\[nH]c(=O)/c(=C/c2ccccc2)[nH]c1=O
active: Potency [1] 0.0833 µM | Potency [2] 0.0742 µM | Potency [3] 0.0833 µM | Potency [7] 0.059 µM | Potency [5] 0.059 µM | Potency [6] 0.0742 µM

COc1ncc(-c2ccc3nccc(-c4ccnnc4)c3c2)cc1NS(=O)(=O)c1ccc(F)cc1F
active: Potency [1] 0.332 µM | Potency [2] 0.0833 µM | Potency [3] 0.105 µM | Potency [7] 0.0372 µM | Potency [5] 0.209 µM

C=C1C(=O)OC2/C=C(/C)CC/C=C(/C)CCC12 (stereo not drawn)
active: Potency [1] 20.9 µM | Potency [2] 18.6 µM | Potency [3] 14.8 µM | Potency [7] 26.3 µM | Potency [5] 26.3 µM

C/C=C(/C)C(=O)O[C@H]1C(C)=CC23C(=O)C(C=C(CO)[C@@H](O)[C@]12O)[C@H]1[C@@H](C[C@H]3C)C1(C)C (stereo partly drawn)
active: Potency [1] 7.42 µM | Potency [2] 0.0053 µM | Potency [3] 0.0525 µM | Potency [7] 0.0019 µM

C=CC(=O)N1CCC(CNc2ncnc(N)c2-c2ccc(Oc3ccccc3)cc2)CC1
inactive: viability [1] 101% | Potency [7]
active: Potency [2] 16.6 µM | Potency [3] 13.2 µM

C=C1C[C@@H]2CC[C@@]34C[C@H]5O[C@H]6[C@@H](O3)[C@H]3O[C@H](CC[C@@H]3O[C@H]6[C@H]5O4)CC(=O)C[C@@H]3[C@@H](OC)[C@@H](C[C@H](O)CN)O[C@H]3C[C@H]3O[C@@H](CC[C@@H]1O2)C[C@@H](C)C3=C
active: Potency [1] 0.152 µM | Potency [2] 0.0015 µM | Potency [3] 0.0017 µM | Potency [7] 0.0011 µM | Potency [5] 0.0015 µM | Potency [6] 0.0019 µM

COc1cc2nccc(Oc3ccc(NC(=O)c4cn(C(C)C)c(=O)n(-c5ccc(F)cc5)c4=O)cc3F)c2cc1OC
inactive: viability [1] 113% | Potency [2] | Potency [7] | Potency [6]
active: Potency [3] 0.468 µM

Cc1cc(/C=c2/sc3nc4ccccc4n3c2=O)c(C)n1-c1ccccc1
active: Potency [2] 14.8 µM | Potency [3] 20.9 µM | Potency [5] 16.6 µM
inactive: viability [1] 105% | Potency [7]

CCC[C@H](Nc1nc(-c2ccc(NC(=O)NCC)c(OC)c2)ncc1C)c1cccnc1
active: Potency [1] 0.118 µM | Potency [2] 0.105 µM | Potency [3] 0.0525 µM | Potency [7] 0.132 µM | Potency [5] 0.105 µM | Potency [6] 0.105 µM

COc1ccc(S(=O)(=O)N2CCc3cccc(-c4ccncc4)c32)cc1
active: Potency [1] 1.66 µM | Potency [2] 1.05 µM | Potency [3] 1.18 µM | Potency [7] 1.18 µM | Potency [5] 1.05 µM | Potency [6] 0.934 µM

O=c1[nH]c(=O)n([C@H]2C[C@H](O)[C@@H](CO)O2)cc1C(F)(F)F
active: Potency [1] 5.9 µM | Potency [2] 1.66 µM | Potency [3] 1.05 µM | Potency [7] 1.48 µM | Potency [5] 1.32 µM | Potency [6] 4.68 µM

CSc1ccc(C(=O)/C=C/c2cc(C)c(OC(C)(C)C(=O)O)c(C)c2)cc1
active: Potency [1] 34 µM | Potency [2] 30.3 µM | Potency [3] 6.05 µM
inactive: Potency [7]

CC1(N)CCN(c2cnc(-c3cccc(Cl)c3Cl)c(N)n2)CC1
inactive: viability [1] 110% | Potency [2] | Potency [7] | Potency [5] | Potency [6]
active: Potency [3] 2.88 µM
